# Results reported in PubChem BioAssay (NCI).
# The panel holds about 83,000 compounds, 20% with a hit somewhere; the sample as a whole holds those more often.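 Step 1: grow cells in 96-well plates. Step 2: add test compound at a single concentration. Step 3: incubate 48 h. Step 4: record percent growth.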 Values without a mark were called inactive. Activity calls are given as the source filed them. Rule for the calls: active = growth percent below 10; inactive = the rest.
# Experiments:
# Assay in all cases: NCI-60 one-dose screen, 48 h (100 = growth as untreated, 0 = no growth, -100 = all killed)
# Details in all cases: 10 µM unless noted
# NCI-H23 lung = test system: NCI-H23 lung
# NCI-H226 lung = test system: NCI-H226 lung
# NCI-H322M lung = test system: NCI-H322M lung
# HOP-62 NSCLC = test system: HOP-62 NSCLC
# NCI-H460 lung = test system: NCI-H460 lung
# NCI-H522 lung = test system: NCI-H522 lung
# A549/ATCC NSCLC = test system: A549/ATCC NSCLC
# 786-0 renal = test system: 786-0 renal
# COLO 205 colon = test system: COLO 205 colon
# DU-145 prostate = test system: DU-145 prostate
# K-562 leukemia = test system: K-562 leukemia
# MALME-3M melanoma = test system: MALME-3M melanoma
# MDA-MB-231 breast = test system: MDA-MB-231 breast
# RXF 393 renal = test system: RXF 393 renal
# SF-268 CNS = test system: SF-268 CNS
# SF-295 CNS = test system: SF-295 CNS
# SF-539 CNS = test system: SF-539 CNS
# UACC-257 melanoma = test system: UACC-257 melanoma
# M14 melanoma = test system: M14 melanoma
SMILES,growth (NCI-H23 lung),growth (NCI-H226 lung),growth (NCI-H322M lung),growth (HOP-62 NSCLC),growth (NCI-H460 lung),growth (NCI-H522 lung),growth (A549/ATCC NSCLC),growth (786-0 renal),growth (COLO 205 colon),growth (DU-145 prostate),growth (K-562 leukemia),growth (MALME-3M melanoma),growth (MDA-MB-231 breast),growth (RXF 393 renal),growth (SF-268 CNS),growth (SF-295 CNS),growth (SF-539 CNS),growth (UACC-257 melanoma),growth (M14 melanoma)
Cn1cc(-c2cc3nc(-c4cn(C)c5ncccc45)cc(N)n3n2)c2ccccc21,55.6%,-21.6% (active),37%,-13.6% (active),3.16% (active),-4.18% (active),15.2%,-52.9% (active),3.03% (active),40.9%,-34.9% (active),-47.8% (active),-19.9% (active),-50.4% (active),15%,-30.6% (active),-78.7% (active),-49.7% (active),5.56% (active)
O=c1oc2ccc(Br)cc2cc1C1=CSc2nc3sc4c(c3c(=O)n2N=C1)CCCC4,96.6%,92.5%,96.6%,80.6%,102%,88.5%,105%,120%,105%,107%,97.1%,89%,88.2%,167%,101%,101%,100%,90.9%,92.4%
Cc1cccc(-c2nc(Nc3ccc(C)c(S(N)(=O)=O)c3)c3ccccc3n2)c1,12.9%,41.9%,34%,76.1%,19%,-30.5% (active),26.5%,10.8%,37.8%,53.2%,7.2% (active),46.6%,10.9%,22.6%,50.9%,5.63% (active),9.73% (active),76.4%,31.4%
N/C(=N\c1nc2ccccc2s1)NC(=O)Nc1ccccc1Br,-24.4% (active),8.79% (active),14.6%,-19.3% (active),-26.1% (active),-61.3% (active),-26.2% (active),-24.9% (active),-72.6% (active),-40.7% (active),11.5%,-12.5% (active),-50.3% (active),0.178% (active),1.62% (active),-31.4% (active),-75.6% (active),54.8%,2.92% (active)
Cc1sc2c(c1C)C(c1ccc(Cl)cc1)=N[C@@H](CC(=O)NCCCCCNC(=O)COc1ccc(C3CCC(=O)NC3=O)cc1)c1nnc(C)n1-2 (some centres undefined),47.3%,8.38% (active),23.7%,16%,73%,3.85% (active),25.7%,26.5%,-61.7% (active),88.5%,28.4%,13%,5.01% (active),45.3%,65.4%,9.91% (active),23.1%,49.3%,17.6%
CC12CC[C@@H]3[C@]4(C)COC(c5cn[nH]c5-c5ccc(Cl)cc5)O[C@@H]4CC[C@@]3(C)[C@@H]1CC(C1=CCOC1=O)O2 (some centres undefined),51.9%,45.5%,58.2%,62.7%,29.8%,20.9%,34%,57.1%,10.3%,61.6%,24.9%,58%,52.1%,5.04% (active),60.3%,43.8%,51.2%,46.7%,30.9%
C=C1CCC2C3(C)COC(c4cccs4)OC3CCC2(C)C1CC(Sc1ccccc1)C1=CCOC1=O (centres undefined),79.1%,87.7%,94.9%,118%,107%,65.5%,79.7%,91.9%,115%,94.4%,40.7%,103%,89.3%,107%,96.6%,92.5%,95%,95.6%,83.3%
COc1ccc(-c2nc3cc(C)ccc3n2CC(=O)N=Nc2c(O)[nH]c3ccccc23)cc1,-10.8% (active),-35.5% (active),33.1%,10.4%,-17.7% (active),42.1%,-34% (active),60.8%,7.85% (active),9.13% (active),4.42% (active),-60% (active),-54.2% (active),-29.7% (active),-5.5% (active),15.4%,-90.2% (active),-7.27% (active),-71.5% (active)
O=C(Cn1c(/C=C/c2ccccc2)nc2ccccc2c1=O)Nc1ccc(Cl)cc1,59.8%,30.2%,74.8%,57.9%,38.7%,76.7%,33.8%,-48.9% (active),78.4%,71.3%,85.2%,59.1%,4.32% (active),-8.9% (active),75.2%,59.1%,58.7%,83.6%,81.7%
CC1(c2cc3cc(Br)ccc3oc2=O)NC(=O)c2c(/C=C/C(=O)OC3CC4CCC3(C)C4(C)C)cccc2N1 (centres undefined),79.1%,75.9%,81.2%,92.5%,73.6%,68.3%,54.6%,91.5%,88.7%,84.3%,28.4%,102%,98.2%,75.2%,82.8%,64%,96.8%,77%,86%
COc1ccc(NC(=O)Cn2c3c(sc2=O)[C@H]2[C@@H](O)[C@@H](O)[C@H](O)[C@@H]2CS3)cc1,104%,96.3%,101%,99.5%,108%,94.2%,100%,104%,117%,109%,95.6%,102%,107%,114%,102%,105%,101%,102%,103%
O=C1CC(Sc2n[nH]c(-c3ccncc3)n2)C(=O)N1c1ccc(Br)cc1 (centres undefined),104%,117%,104%,98.9%,117%,-33.6% (active),106%,106%,116%,117%,88.5%,104%,99%,137%,117%,107%,102%,105%,115%
Brc1ccc(-c2n(Cc3ccc4ccccc4c3)c(-c3ccccc3)c(-c3ccccc3)[n+]2Cc2ccc3ccccc3c2)cc1,-89.3% (active),-51.6% (active),-99.1% (active),-83.4% (active),-81.3% (active),-90.9% (active),-88.8% (active),-79.3% (active),-78.2% (active),-100% (active),4.96% (active),-91% (active),-89.5% (active),-69.6% (active),-72.1% (active),-86.3% (active),-100% (active),-89.6% (active),-90.8% (active)
CN(C)c1nc(NCCNS(=O)(=O)c2ccc(C3=Nc4c(N)nc(N)nc4NC(c4ccccc4)C3)cc2)nc(Nc2ccc(F)cc2)n1 (centres undefined),58.6%,52.8%,58.4%,81.1%,25.9%,43.1%,56.4%,29.7%,44%,58%,7.64% (active),36.6%,20.7%,13.4%,46.9%,42.6%,-7.62% (active),70.8%,49.4%
CCCCSc1nc(NCCc2c[nH]c3ccccc23)c(C#N)c(-c2ccc(F)cc2)n1,82.3%,72.5%,86.3%,68.5%,25.7%,69%,74.5%,71.8%,57.8%,66.4%,22.2%,90.9%,52.2%,65.2%,54.9%,62.1%,65.2%,97.9%,65.9%
COc1ccc2c(c1)c(-c1cc3nc(-c4cn(C)c5ncccc45)cc(N)n3n1)cn2C,0.244% (active),-16.6% (active),-8.29% (active),-25.8% (active),-25.5% (active),-78.4% (active),-30.6% (active),-92% (active),-74.1% (active),-27.2% (active),-31.2% (active),-95.3% (active),-82.8% (active),-77.3% (active),11.9%,-79.4% (active),-95.8% (active),-78.7% (active),-84.3% (active)
